Assays:
[1] = test system: HIPK1
[2] = test system: HIPK2
[3] = test system: HIPK3
[4] = test system: HIPK4
[5] = test system: Haspin
[6] = test system: ICK

## COc1ccc2c(-c3ccnc(Nc4cccc(OC(F)(F)F)c4)n3)cnn2n1 [GW810372X]
[1]
  Kinases covered: HIPK1

## CCOc1ccc2c(-c3ccnc(Nc4cccc(C(F)(F)F)c4)n3)cnn2n1 [GW811761X]
[2]
  Kinases covered: HIPK2
[3]
  Kinases covered: HIPK3

## COC[C@@H](C)N[C@H]1CC[C@H](Nc2cc(-c3cccc(NCC4(C#N)CCOCC4)n3)c(Cl)cn2)CC1 [NVP-2]
[4]
  Kinases covered: HIPK4

## CCCc1cc(N2CCCN(C)CC2)nc2sc3c(N)ncnc3c12 [BI00604564]
[5]
  Kinases covered: Haspin

## Cc1cc(NC(=O)c2cccc(NC(=O)/C=C/CN(C)C)c2)ccc1Nc1nccc(-c2cccnc2)n1 [JNK-IN-7]
[6]
  Kinases covered: ICK

## CCC(NN(C)C)=C1C(=O)Nc2ccc(C(C)=O)cc21 [BI00036838]
[6]
  Kinases covered: ICK
